{
  "source": "the supplement of paper PMC12067093",
  "about": "“Discovery and optimisation of a covalent ligand for TRIM25 and its application to targeted protein ubiquitination” (Chemical Science, 2025)",
  "compound": "CC1Cc2ccccc2N1C(=O)C1CCCN(C1)C(=O)CCl (mixture of isomers) [TRIM25 ligand 11 (diastereomer mixture)]",
  "assay": "probe-labelled cysteine peptide fold change vs DMSO (competition) (log2 fold change); higher = less target engagement (more negative = stronger competition)",
  "details": "THP-1, incubation time: 4 h",
  "note": "The full data set covers some 21,000 targets. This sample favours those with the largest changes.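 Note: competitive chemoproteomic profiling in live THP-1 cells with an iodoacetamide desthiobiotin (IA-DTB) probe, comparing probe-labelled peptide intensities in compound-treated cells against DMSO-treated controls.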",
  "data": [
    {"target": "CLCN3_P51790_733_VCFAQHTPSLPAESPRPLK (UniProt P51790)", "sequence (P51790 whole entry)": "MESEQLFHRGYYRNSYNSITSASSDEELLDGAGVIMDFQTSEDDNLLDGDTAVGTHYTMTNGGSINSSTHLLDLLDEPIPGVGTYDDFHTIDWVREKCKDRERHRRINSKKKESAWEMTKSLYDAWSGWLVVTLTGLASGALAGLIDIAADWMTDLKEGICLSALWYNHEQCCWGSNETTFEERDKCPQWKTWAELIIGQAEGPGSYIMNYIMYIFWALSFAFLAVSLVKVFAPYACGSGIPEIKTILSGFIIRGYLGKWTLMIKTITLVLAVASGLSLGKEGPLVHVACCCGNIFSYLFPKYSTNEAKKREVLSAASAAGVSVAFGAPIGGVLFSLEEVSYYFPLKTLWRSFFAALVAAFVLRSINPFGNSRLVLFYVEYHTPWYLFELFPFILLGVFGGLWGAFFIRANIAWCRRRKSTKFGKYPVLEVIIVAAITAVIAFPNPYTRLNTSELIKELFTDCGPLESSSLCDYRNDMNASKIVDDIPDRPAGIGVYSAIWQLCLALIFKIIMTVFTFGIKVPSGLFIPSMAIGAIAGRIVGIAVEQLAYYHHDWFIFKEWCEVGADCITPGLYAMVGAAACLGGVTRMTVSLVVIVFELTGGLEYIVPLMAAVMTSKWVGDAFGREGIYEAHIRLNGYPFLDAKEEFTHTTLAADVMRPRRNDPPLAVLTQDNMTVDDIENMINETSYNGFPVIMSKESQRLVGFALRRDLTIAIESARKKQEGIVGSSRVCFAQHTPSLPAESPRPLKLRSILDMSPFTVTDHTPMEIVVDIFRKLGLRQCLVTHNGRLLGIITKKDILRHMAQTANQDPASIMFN", "values": [
      {"measurement": "probe-labelled cysteine peptide fold change", "setting": "10 µM", "value": 0.0602},
      {"measurement": "probe-labelled cysteine peptide fold change", "setting": "50 µM", "value": 0.0245}
    ]},
    {"target": "BZW2_Q9Y6E2_97_MTNHCVFSANEDHETIR (UniProt Q9Y6E2)", "sequence (Q9Y6E2 whole entry, looked up)": "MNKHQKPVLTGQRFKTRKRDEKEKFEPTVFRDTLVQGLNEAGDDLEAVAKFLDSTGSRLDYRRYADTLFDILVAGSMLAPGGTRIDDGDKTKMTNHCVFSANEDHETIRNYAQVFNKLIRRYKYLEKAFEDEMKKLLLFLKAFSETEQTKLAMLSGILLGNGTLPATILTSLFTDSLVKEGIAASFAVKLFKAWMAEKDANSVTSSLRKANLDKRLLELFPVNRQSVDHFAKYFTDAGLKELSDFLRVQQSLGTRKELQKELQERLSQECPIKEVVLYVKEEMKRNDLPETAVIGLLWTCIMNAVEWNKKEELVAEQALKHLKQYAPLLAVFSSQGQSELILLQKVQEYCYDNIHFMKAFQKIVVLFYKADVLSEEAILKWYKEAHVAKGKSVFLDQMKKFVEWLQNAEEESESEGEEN", "values": [
      {"measurement": "probe-labelled cysteine peptide fold change", "setting": "10 µM", "value": 0.0541},
      {"measurement": "probe-labelled cysteine peptide fold change", "setting": "50 µM", "value": -0.0628}
    ]},
    {"target": "COPS7B_Q9H9Q2_157_NQLLEVDFCIGR (UniProt Q9H9Q2)", "sequence (Q9H9Q2 whole entry, looked up)": "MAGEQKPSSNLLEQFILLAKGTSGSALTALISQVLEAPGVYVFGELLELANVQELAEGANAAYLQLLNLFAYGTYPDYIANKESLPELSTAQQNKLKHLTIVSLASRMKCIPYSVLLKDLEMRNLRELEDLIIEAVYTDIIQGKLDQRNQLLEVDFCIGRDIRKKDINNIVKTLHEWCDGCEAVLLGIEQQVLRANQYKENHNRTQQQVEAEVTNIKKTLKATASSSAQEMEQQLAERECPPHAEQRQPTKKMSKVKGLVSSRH", "values": [
      {"measurement": "probe-labelled cysteine peptide fold change", "setting": "10 µM", "value": -0.0213},
      {"measurement": "probe-labelled cysteine peptide fold change", "setting": "50 µM", "value": -0.0864}
    ]},
    {"target": "CASP8_Q14790_345_CPSLAGKPK (UniProt Q14790)", "sequence (Q14790 whole entry, looked up)": "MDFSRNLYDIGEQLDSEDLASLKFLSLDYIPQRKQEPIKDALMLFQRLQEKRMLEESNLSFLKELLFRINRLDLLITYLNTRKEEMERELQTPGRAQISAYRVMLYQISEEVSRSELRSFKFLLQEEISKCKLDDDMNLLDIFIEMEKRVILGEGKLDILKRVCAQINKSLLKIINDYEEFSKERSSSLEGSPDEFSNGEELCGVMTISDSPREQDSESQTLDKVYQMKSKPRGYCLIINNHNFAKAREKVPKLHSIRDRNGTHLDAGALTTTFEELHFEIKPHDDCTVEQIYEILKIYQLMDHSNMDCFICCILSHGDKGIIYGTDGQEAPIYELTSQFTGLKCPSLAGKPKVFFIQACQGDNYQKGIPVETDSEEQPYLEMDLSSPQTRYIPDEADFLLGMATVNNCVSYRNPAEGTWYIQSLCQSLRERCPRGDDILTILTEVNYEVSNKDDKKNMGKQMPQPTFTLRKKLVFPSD", "values": [
      {"measurement": "probe-labelled cysteine peptide fold change", "setting": "10 µM", "value": -0.0611},
      {"measurement": "probe-labelled cysteine peptide fold change", "setting": "50 µM", "value": -0.0798}
    ]},
    {"target": "BTBD2_Q9BX70_241_LFDEPQLASLCLENIDK (UniProt Q9BX70)", "values": [
      {"measurement": "probe-labelled cysteine peptide fold change", "setting": "10 µM", "value": 0.22},
      {"measurement": "probe-labelled cysteine peptide fold change", "setting": "50 µM", "value": 0.0147}
    ]},
    {"target": "CCNK_O75909_99_YVTGACCLFLAGK (UniProt O75909)", "values": [
      {"measurement": "probe-labelled cysteine peptide fold change", "setting": "10 µM", "value": 0.1},
      {"measurement": "probe-labelled cysteine peptide fold change", "setting": "50 µM", "value": 0.32}
    ]},
    {"target": "CNN2_Q99439_61_DGTILCTLMNK (UniProt Q99439)", "values": [
      {"measurement": "probe-labelled cysteine peptide fold change", "setting": "10 µM", "value": 0.00655},
      {"measurement": "probe-labelled cysteine peptide fold change", "setting": "50 µM", "value": 0.0892}
    ]},
    {"target": "CNOT8_Q9UFF9_148_HEEEGIDTLHFAELLMTSGVVLCDNVK (UniProt Q9UFF9)", "values": [
      {"measurement": "probe-labelled cysteine peptide fold change", "setting": "10 µM", "value": 0.648},
      {"measurement": "probe-labelled cysteine peptide fold change", "setting": "50 µM", "value": 0.338}
    ]},
    {"target": "CHKB_Q9Y259_85_CSLPDHLPSVGEEPREVLLR (UniProt Q9Y259)", "sequence (Q9Y259 whole entry, looked up)": "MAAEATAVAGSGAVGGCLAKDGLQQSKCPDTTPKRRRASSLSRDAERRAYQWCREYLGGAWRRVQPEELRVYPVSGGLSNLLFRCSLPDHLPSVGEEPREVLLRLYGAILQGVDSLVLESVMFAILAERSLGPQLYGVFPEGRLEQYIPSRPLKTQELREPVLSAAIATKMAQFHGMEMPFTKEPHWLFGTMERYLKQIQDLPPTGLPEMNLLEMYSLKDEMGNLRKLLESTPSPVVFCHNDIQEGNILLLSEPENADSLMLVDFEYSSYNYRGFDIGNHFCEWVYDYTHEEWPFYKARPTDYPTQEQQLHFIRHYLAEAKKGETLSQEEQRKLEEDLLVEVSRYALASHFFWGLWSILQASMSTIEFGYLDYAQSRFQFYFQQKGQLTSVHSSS", "values": [
      {"measurement": "probe-labelled cysteine peptide fold change", "setting": "10 µM", "value": -0.301},
      {"measurement": "probe-labelled cysteine peptide fold change", "setting": "50 µM", "value": -0.0104}
    ]},
    {"target": "CCAR1_Q8IX12_937_DLLMAFVYFDQSHCGYLLEK (UniProt Q8IX12)", "values": [
      {"measurement": "probe-labelled cysteine peptide fold change", "setting": "10 µM", "value": 0.653},
      {"measurement": "probe-labelled cysteine peptide fold change", "setting": "50 µM", "value": 0.739}
    ]},
    {"target": "CAMK2G_Q13555_7_ATTATCTR (UniProt Q13555)", "values": [
      {"measurement": "probe-labelled cysteine peptide fold change", "setting": "10 µM", "value": 0.042},
      {"measurement": "probe-labelled cysteine peptide fold change", "setting": "50 µM", "value": -0.225}
    ]},
    {"target": "COPA_P53621_1148_KILSACEK (UniProt P53621)", "sequence (P53621 whole entry, looked up)": "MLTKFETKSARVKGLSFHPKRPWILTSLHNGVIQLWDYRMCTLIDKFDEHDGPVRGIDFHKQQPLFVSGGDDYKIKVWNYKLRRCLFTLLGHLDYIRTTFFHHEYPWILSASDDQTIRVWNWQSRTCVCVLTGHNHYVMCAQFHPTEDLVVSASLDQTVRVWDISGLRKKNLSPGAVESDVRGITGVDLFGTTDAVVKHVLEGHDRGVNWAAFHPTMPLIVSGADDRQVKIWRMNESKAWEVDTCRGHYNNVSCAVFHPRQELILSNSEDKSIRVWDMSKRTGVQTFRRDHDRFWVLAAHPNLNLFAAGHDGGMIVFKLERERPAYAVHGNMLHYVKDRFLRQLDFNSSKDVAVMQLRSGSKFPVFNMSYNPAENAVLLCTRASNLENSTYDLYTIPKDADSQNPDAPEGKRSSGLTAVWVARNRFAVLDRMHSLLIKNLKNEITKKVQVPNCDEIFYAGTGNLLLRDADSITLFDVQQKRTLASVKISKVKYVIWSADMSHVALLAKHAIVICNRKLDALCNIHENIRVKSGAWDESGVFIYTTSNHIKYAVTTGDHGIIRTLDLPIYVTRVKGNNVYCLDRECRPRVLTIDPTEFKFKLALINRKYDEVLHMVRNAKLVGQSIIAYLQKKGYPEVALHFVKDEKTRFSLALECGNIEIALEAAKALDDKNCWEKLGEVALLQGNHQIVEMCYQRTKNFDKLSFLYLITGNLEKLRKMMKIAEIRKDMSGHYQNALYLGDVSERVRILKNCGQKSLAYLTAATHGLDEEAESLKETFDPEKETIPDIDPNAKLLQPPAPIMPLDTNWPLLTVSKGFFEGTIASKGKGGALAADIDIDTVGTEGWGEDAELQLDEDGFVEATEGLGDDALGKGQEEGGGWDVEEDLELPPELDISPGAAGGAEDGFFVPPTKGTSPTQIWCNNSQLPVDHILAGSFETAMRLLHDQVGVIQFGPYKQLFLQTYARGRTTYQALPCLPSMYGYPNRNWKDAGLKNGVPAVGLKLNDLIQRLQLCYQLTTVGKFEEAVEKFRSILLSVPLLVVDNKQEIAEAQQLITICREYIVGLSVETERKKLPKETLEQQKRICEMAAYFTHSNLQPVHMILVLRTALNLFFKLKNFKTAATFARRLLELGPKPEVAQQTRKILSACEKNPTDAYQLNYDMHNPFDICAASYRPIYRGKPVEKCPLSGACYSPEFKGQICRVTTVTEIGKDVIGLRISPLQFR", "values": [
      {"measurement": "probe-labelled cysteine peptide fold change", "setting": "10 µM", "value": -0.616},
      {"measurement": "probe-labelled cysteine peptide fold change", "setting": "50 µM", "value": -0.459}
    ]},
    {"target": "CNOT4_O95628_175_AIQCVNNVVVDGR (UniProt O95628)", "values": [
      {"measurement": "probe-labelled cysteine peptide fold change", "setting": "10 µM", "value": 0.0992},
      {"measurement": "probe-labelled cysteine peptide fold change", "setting": "50 µM", "value": 0.172}
    ]},
    {"target": "CFL1_P23528_139_KLTGIKHELQANCYEEVK (UniProt P23528)", "sequence (P23528 whole entry, looked up)": "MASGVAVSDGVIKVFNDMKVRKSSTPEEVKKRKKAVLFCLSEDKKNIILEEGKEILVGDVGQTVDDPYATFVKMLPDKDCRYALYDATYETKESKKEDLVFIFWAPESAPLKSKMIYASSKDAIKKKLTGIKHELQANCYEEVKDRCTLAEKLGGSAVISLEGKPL", "values": [
      {"measurement": "probe-labelled cysteine peptide fold change", "setting": "10 µM", "value": -0.632},
      {"measurement": "probe-labelled cysteine peptide fold change", "setting": "50 µM", "value": -0.503}
    ]},
    {"target": "CCT5_P48643_181_VVNSCHR (UniProt P48643)", "sequence (P48643 whole entry, looked up)": "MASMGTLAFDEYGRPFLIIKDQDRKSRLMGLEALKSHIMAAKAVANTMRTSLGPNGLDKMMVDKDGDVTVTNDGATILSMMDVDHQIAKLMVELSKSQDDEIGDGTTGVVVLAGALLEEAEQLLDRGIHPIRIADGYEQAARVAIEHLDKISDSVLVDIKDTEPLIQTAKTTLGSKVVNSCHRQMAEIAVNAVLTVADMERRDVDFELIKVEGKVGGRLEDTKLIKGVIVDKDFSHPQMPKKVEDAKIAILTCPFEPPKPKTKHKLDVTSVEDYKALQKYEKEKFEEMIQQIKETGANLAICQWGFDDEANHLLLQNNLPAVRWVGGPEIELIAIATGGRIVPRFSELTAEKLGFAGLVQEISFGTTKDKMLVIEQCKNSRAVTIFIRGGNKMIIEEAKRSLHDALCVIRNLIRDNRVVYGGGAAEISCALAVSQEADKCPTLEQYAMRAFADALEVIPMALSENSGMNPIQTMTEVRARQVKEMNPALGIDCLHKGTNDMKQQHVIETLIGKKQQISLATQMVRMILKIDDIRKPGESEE", "values": [
      {"measurement": "probe-labelled cysteine peptide fold change", "setting": "10 µM", "value": 0.109},
      {"measurement": "probe-labelled cysteine peptide fold change", "setting": "50 µM", "value": 0.0213}
    ]},
    {"target": "COG3_Q96JB2_363_ELLLGPSIACTVAELTSQNNRDHCALVR (UniProt Q96JB2)", "values": [
      {"measurement": "probe-labelled cysteine peptide fold change", "setting": "10 µM", "value": -0.436},
      {"measurement": "probe-labelled cysteine peptide fold change", "setting": "50 µM", "value": 0.793}
    ]},
    {"target": "CDYL_Q9Y232_571_MELEQANERECEVLK (UniProt Q9Y232)", "sequence (Q9Y232 whole entry, looked up)": "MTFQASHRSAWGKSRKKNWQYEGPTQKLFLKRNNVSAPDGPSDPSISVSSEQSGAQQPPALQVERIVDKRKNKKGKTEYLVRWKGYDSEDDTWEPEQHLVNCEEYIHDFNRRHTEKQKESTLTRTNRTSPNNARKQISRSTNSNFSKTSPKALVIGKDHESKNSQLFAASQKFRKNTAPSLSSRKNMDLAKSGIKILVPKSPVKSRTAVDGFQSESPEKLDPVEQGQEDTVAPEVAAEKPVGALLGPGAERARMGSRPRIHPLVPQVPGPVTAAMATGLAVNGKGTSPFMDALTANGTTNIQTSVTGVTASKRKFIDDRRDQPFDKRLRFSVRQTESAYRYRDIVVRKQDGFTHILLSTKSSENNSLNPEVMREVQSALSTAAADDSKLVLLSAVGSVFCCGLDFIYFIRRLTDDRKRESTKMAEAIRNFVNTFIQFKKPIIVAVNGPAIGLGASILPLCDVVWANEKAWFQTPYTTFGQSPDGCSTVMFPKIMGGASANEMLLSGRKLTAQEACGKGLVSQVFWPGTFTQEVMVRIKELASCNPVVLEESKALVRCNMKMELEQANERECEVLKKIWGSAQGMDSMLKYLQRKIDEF", "values": [
      {"measurement": "probe-labelled cysteine peptide fold change", "setting": "10 µM", "value": -0.0968},
      {"measurement": "probe-labelled cysteine peptide fold change", "setting": "50 µM", "value": -0.0996}
    ]}
  ]
}
